Data from PubChem BioAssay (NCATS).
Several values for one entry are separate records, joined by “and”; a condition that tells them apart may be missing. Equal entries are not always repeated. Records with an inconclusive call do not appear. Activity calls are given as the source filed them. Unless noted, calls follow the shape of the dose curve; as a rule, active = well fitted inhibition curve with a large enough effect; inconclusive = small, poorly fitted or top-dose-only effect; inactive = no such curve, though single readings can be large or run the other way.

Key:
[1] = qHTS profiling of the MIPE4 collection as inhibitors of Plasmodium falciparum (HB3) proliferation (AID 743347; call rule not given here;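 also: plate controls were DMSO vehicle wells for no effect and artemisinin wells for full effect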); conditions: P. falciparum HB3 in erythrocytes, SYBR Green DNA, 72 h; at 28.5 µM (top of the series) unless noted
Summary of the method: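 Parasite DNA was quantified by SYBR Green I fluorescence (ex 485, em 535 nm) after overnight lysis in saponin/Triton buffer at room temperature. Cultures at 0.3% parasitemia and 2.5% hematocrit were first exposed to compound for 72 h at 37 C; signals were normalised to artemisinin (0.29 uM) and vehicle wells.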

[2] = High-throughput drug toxicity screening in the BPDCN cell line Gen2.2 (AID 1224824; call rule not given here;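 also: cells exposed to compounds for 48 h before reading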); conditions: Gen2.2 BPDCN cells; at 45.8 µM (top of the series) unless noted
Summary of the method: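 Gen2.2 cells, 500 per well in phenol red-free RPMI with 10% FBS, exposed to compounds 48 h at 37 C, 5% CO2; viability by CellTiter-Glo luminescence. Percent activity scaled to DMSO (100%) and 9.2 uM bortezomib final (0%).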

[3] = High-throughput drug toxicity screening in the BPDCN cell line Cal-1 (AID 1224825; call rule not given here); conditions: Cal-1 BPDCN cell viability, qHTS; at 45.8 µM (top of the series) unless noted
Summary of the method: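 CellTiter-Glo luminescence after 48 h compound exposure; percent activity scaled with DMSO as 100% and bortezomib (9.2 uM final) as 0%. Cal-1 cells seeded at 500/well in RPMI, 10% FBS, no phenol red.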

[4] = qHTS assay for measurement of the activity of small molecule inhibitors on Zika virus induced Caspase-3 activity in human iPSC derived neural progenitor cells (hNPCs) (AID 1224857); also: % of control where 0% means no effect; nearly all actives have a fitted effect of over 65% in size
Summary of the method: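 hNPCs seeded 350 cells/well, cultured 16–20 h; compounds added 1 h before ZIKV (2 FFU/cell), 37 C 6 h. Caspase-Glo 3/7 luminescence after 30 min RT; % inhibition from induction scaled to uninfected (0%) and infected (100%) wells.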

[5] = qHTS assay for measurement of the activity of small molecule inhibitors on Zika virus induced Caspase-3 activity in human astrocytoma cells (AID 1224859);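 also: plate controls were ZIKV-infected untreated cells for no effect and uninfected cells for full effect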
Summary of the method: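 Luminescence read-out (Caspase-Glo 3/7, 30 min RT) of caspase activity in SNB-19 cells infected 6 h with ZIKV, 2 FFU/cell, after 1 h compound pretreatment; % inhibition from induction normalised to uninfected (0%) and infected (100%) wells.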

[6] = qHTS Screen of the MIPE 4.0 Collection Against Ewings Sarcoma (RDES) (AID 1259252); also: nearly all actives have a fitted effect of over 35% in size; also: potency is read from the fitted curve at half-maximal effect
Summary of the method: (§1)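 Viability screen: 48 h incubation at 37C, 95% humidity, 5% CO2 with serially titrated compound, followed by CellTiter-Glo readout.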

[7] = qHTS Screen of the MIPE 4.0 Collection Against Ewings Sarcoma (TC71) (AID 1259253); also: nearly all actives have a fitted effect of over 40% in size; also: potency is read from the fitted curve at half-maximal effect
Summary of the method: as §1

[8] = qHTS Screen of the MIPE 4.0 Collection Against Ewings Sarcoma (EW8) (AID 1259255); also: nearly all actives have a fitted effect of over 35% in size; also: potency is read from the fitted curve at half-maximal effect;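 as to viability: 100% = DMSO-treated cells and 0% = medium-only wells without cells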
Summary of the method: as §1

[9] = qHTS Screen of the MIPE 4.0 Collection Against Ewings Sarcoma (TC32) (AID 1259256); also: nearly all actives have a fitted effect of over 45% in size; also: potency is read from the fitted curve at half-maximal effect
Summary of the method: as §1

SMILES | growth, % of control [1] | cell viability, % of control (lower = more cytotoxic) [2] | viability (% of control) [3] | Potency [4] | Potency [5] | Potency [6] | Potency [7] | Potency [8] | Potency [9] | activity change, negative = inhibition [4] | activity change, negative = inhibition [5]
CC(C=CC(=O)NO)=C[C@@H](C)C(=O)c1ccc(N(C)C)cc1 | 3.58% | 2.63% | 2.32% | inactive | inactive | 0.526 µM (active) | 0.743 µM (active) | 0.187 µM (active) | 0.332 µM (active) | – | –
COc1cc2c(cc1OC)[C@@H]1C(=O)c3ccc4c(c3O[C@@H]1CO2)C=CC(C)(C)O4 | 47.7% | 7.01% | 3.79% | inactive | inactive | 23.5 µM (active) | 23.5 µM (active) | 33.2 µM (active) | 0.0662 µM (active) | – | –
CC(C)N1[N]C(=C2C=c3cc(O)ccc3=N2)c2c(N)ncnc21 | 3.6% | 2.36% | 2.77% | inactive | inactive | 1.87 µM (active) | 0.372 µM (active) | 0.418 µM (active) | 0.209 µM (active) | – | –
COc1cc(C[C@@H](CO)[C@H](CO)Cc2ccc(O)c(OC)c2)ccc1O | 96.5% | 55.1% | 23.4% | inactive | inactive | 0.209 µM (active) | 0.372 µM (active) | 0.743 µM (active) | 0.372 µM (active) | – | –
Cc1cncc2cccc(S(=O)(=O)N3CCCN(C(=O)CN)C[C@@H]3C)c12 | 101% | 35.1% | 36.2% | inactive | inactive | 8.33 µM (active) | 14.8 µM (active) | 2.64 µM (active) | 1.18 µM (active) | – | –
COc1ccc(C=Cc2cc(OC)c(OC)c(OC)c2)cc1NC(=O)[C@H](N)CO | 85.5% | 6.82% | 7.97% | inactive | inactive | 0.0023 µM (active) | 0.0033 µM (active) | 0.0042 µM (active) | inactive | – | –
CCC(C=C[C@@H]1OC(=O)C=C[C@H]1C)=C[C@H](C)CC=CC(C)=C[C@@H](C)C(=O)[C@@H](C)[C@H](O)[C@@H](C)CC(C)=CC(=O)O | 577% [at 1.06 µM] | 5.63% [at 1.72 µM] | 5.92% [at 1.72 µM] | – | – | 0.022 µM (active) | 0.022 µM (active) | 0.0156 µM (active) | 0.0139 µM (active) | 14.9% [at 1.73 µM] (inactive) | 5.61% [at 1.73 µM] (inactive)
O=C(c1ccc(F)cc1)N1CCC[C@H](c2nc(-c3ccc(F)cc3)no2)C1 | 82.2% | 93.8% | 111% | inactive | inactive | inactive | inactive | inactive | inactive | – | –
O=[N+]([O-])c1cn2c(n1)OC[C@@H](OCc1ccc(OC(F)(F)F)cc1)C2 | 98.1% and 86.3% | 110% | 105% | inactive | inactive | 3.32 µM (active) | 3.72 µM (active) | 9.35 µM (active) | 8.33 µM (active) | – | –
CC(=O)NCC(=O)N1[C@H]2CC[C@H]1c1cc(Nc3ncc(C(F)(F)F)c(NC4CCC4)n3)ccc12 | 6.85% | 2.71% | 2.93% | inactive | inactive | 5.26 µM (active) | 0.935 µM (active) | 0.0833 µM (active) | 0.209 µM (active) | – | –
CC(C)c1cc(C(C)C)c(CC(=O)NS(=O)(=O)Oc2c(C(C)C)cccc2C(C)C)c(C(C)C)c1 | 89.6% | 94.3% | 60.9% | inactive | inactive | 7.43 µM (active) | 0.743 µM (active) | 7.43 µM (active) | inactive | – | –
CN1CCCN(C(=O)c2cccc(-c3ccc(C=C4C(=O)Nc5ccc(Cl)cc54)o3)c2)CC1 | 4.36% | 9.19% | 2.05% | inactive | inactive | 20.9 µM (active) | 16.6 µM (active) | 10.5 µM (active) | 18.7 µM (active) | – | –
CCn1c(=O)c2c(nc(C=Cc3ccc(OC)c(OC)c3)n2C)n(CC)c1=O | 47.9% | 193% | 99.5% | inactive | inactive | inactive | inactive | inactive | inactive | – | –
